From ChEMBL document CHEMBL1201862, “PubChem BioAssay data set” (2004)
Hit rate of the full screen: of about 42,000 sequences, about 2,900 (6.9%) were called active. Rule as the data show it: active = GI50 up to about 1.1 µM and inactive = higher. This excerpt belongs to a sample that is enriched for actives. Results with a measured potency or affinity are listed apart.

test system: T47D

Substance	GI50
[Bis(aminomethyl)tetramethylenesilane]dichloropaltinum(II), CHEMBL2146205	5 µM
[Bis(aminomethyl)pentamethylenesilane]dichloropaltinum(II), CHEMBL2146202	1.34 µM
[Bis(aminomethyl)tetramethylenesilane]tetrachloropaltinum(IV), CHEMBL2146189	0.184 µM
[Bis(aminomethyl)dimethylsilane]tetrachloroplatinum(IV), CHEMBL2146190	14.6 µM
[Bis(aminomethyl)pentamethylenesilane]tetrachloropaltinum(IV), CHEMBL2146204	2.18 µM
CISPLATIN, CHEMBL11359	14 µM
